# VLA-4 inh: inhibition in human VLA-4 binding assay, primary screen, VLA-4 allosteric modulator project, MLPCN library, flow cytometry, VLA-4 expressing cells. ligand binding flow cytometry. inhibition, % (about 7 µM as worked out from the volumes in the protocol). 330,000 tested, 0.2% active. Integrin alpha-4 (Homo sapiens), P13612; in the data active = inhibition above about 50%
# AHR activator: AHR activators, primary screen, cell-based, luminescence, luciferase reporter, human | Aryl hydrocarbon receptor (Homo sapiens), P35869 | AHR-responsive luciferase reporter cells | activation, % at 5 µM | 320,000 tested, 2.5% active | AID 2796, 2010; in the data active = activation above about 47%;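 note: 0% = vehicle wells and 100% = reference agonist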
# ALR inh: inhibitors of human ALR sulfhydryl oxidase, primary screen, biochemical, H2O2 detection, HRP-luminol luminescence, single point; AID 485317, 2010; FAD-linked sulfhydryl oxidase ALR (Homo sapiens), P55789; purified ALR, DTT oxidation; inhibition, % (no concentration beside the values); 290,000 tested, 3.8% active;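 active = mean replicate inhibition above about 79%, with every replicate also reaching it, limit read from the data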
# Target sequence (P55789 whole entry, looked up): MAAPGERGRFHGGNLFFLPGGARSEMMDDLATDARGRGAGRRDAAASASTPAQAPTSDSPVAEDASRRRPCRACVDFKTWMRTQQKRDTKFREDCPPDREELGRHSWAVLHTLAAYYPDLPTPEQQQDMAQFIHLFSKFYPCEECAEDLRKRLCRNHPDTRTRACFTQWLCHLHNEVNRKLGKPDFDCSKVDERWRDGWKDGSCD
# Mot1-301 SUMO: yeast Mot1-301 growth rescue at high temperature, primary screen, SUMOylation pathway inhibitor project, S. cerevisiae, ATP luminescence, 38.5C; growth rescue, % at 18.8 µM; S. cerevisiae Mot1-301 growth rescue; percent above DMSO median, 100 means doubled; 320,000 tested, 1% active;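 active = every valid replicate shows activation above 250% relative to neutral control wells; inactive = the rest, any valid replicate at or below 250%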;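 note: OY570 slx delta 5 strain wells were the positive control but not used for scaling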
# Bfl-1 A1 inh: caspase 3/7 activation in MEF A1-2A-BIM cells, primary screen, A1 inhibitor project, cell-based, luminescence, HTS | caspase activation, % (concentration not given with the values) | Caspase-Glo 3/7 luminescence, 3 h; percent of clofoctol response, vehicle zero | 330,000 tested, 0.066% active;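 active = over half of replicate activation scores above 10%, or exactly half above 10 with the replicate mean above 10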
# Efflux pump mplx: inhibitors of Candida efflux pumps in yeast, primary screen, S. cerevisiae, Nile Red, multiplex | S. cerevisiae Candida pump triplex | inhibition, % at 10 µM | 330,000 tested, 0.44% active | AID 485275, 2010;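 active = plate passing quality check with inhibition over a set limit, or well fluorescence over plate mean plus 4 SD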;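 note: Nile Red retained in pooled yeast measured as flow cytometry median fluorescence; 0% = buffer negative control and 100% = Enniatin B positive control; higher means more Nile Red kept so more efflux inhibition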
# Cmpd fluor yeast: flagged as fluorescent in efflux inhibitor counter-screen | S. cerevisiae AD/pABC3, compound fluorescence, flow cytometry | 1,700 tested, 4% active | shares compounds with Efflux pump mplx | fluorescence ratio to DMSO, % at 10 µM;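 active = fluorescence ratio to DMSO above its plate's cutoff, the plate mean ratio plus 5 SD, cut at about 210% in these data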;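 note: unstained yeast with no Nile Red so the signal is compound autofluorescence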
# CaMdr1 efflux inh: inhibitors of Candida albicans Mdr1 efflux, confirmation, flow cytometry, singleplex, Cherry Pick1 set; 1,700 tested, 1% active; shares compounds with Efflux pump mplx; S. cerevisiae AD/CaMDR1, Nile Red efflux; inhibition, % at 10 µM; in the data active = inhibition above about 26%;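 note: 0% = DMSO vehicle and 100% = reference inhibitor; higher means more Nile Red retained so more efflux inhibition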
# Cdr2 pump inh: inhibitors of Candida albicans Cdr2 efflux pump, confirmation, S. cerevisiae AD/CaCDR2, flow cytometry, cherry pick 1, singleplex; shares compounds with Efflux pump mplx; Nile Red retention; Nile Red retention ratio vs DMSO, % at 10 µM; 1,700 tested, 4% active; in the data active = Nile Red retention ratio vs DMSO above about 190%;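 note: higher ratio means more blocking of Cdr2 efflux of the dye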
# CaCdr1 efflux inh: inhibitors of Candida albicans Cdr1 efflux pump, confirmation, S. cerevisiae AD/CaCDR1, flow cytometry, cherry pick 1, singleplex | shares compounds with Efflux pump mplx | Nile Red efflux | inhibition, % at 10 µM | 1,700 tested, 1% active | AID 588522, 2011;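 active = inhibition above the screen-wide mean plus twice its standard deviation, cut at about 32% in these data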
# * hit, by the source's call; . = not tested or not shown. This is a sample that favours compounds with a hit; in the whole collection about 7.2% have one here.
SMILES,VLA-4 inh,AHR activator,ALR inh,Mot1-301 SUMO,Bfl-1 A1 inh,Efflux pump mplx,Cmpd fluor yeast,CaMdr1 efflux inh,Cdr2 pump inh,CaCdr1 efflux inh
CC(=O)NC1=NC(=O)/C(=C/c2cc(C)n(-c3ccc(NC(C)=O)cc3)c2C)S1,-28.2,3.6,.,-11.6,-0.9,1.4*,119.7,0.1,96.5,2.3
COc1ccc(CNC(=O)C(=O)NCC2OCCN2S(=O)(=O)c2ccc(OC)c(OC)c2)cc1 (centres undefined),1.4,-4.3,1.3,110.1,0.9,0.0,101.4,0.0,93.5,0.1
CCCc1cc(=O)[nH]c(SCc2ccccc2)n1,-3.1,4.8,.,2.1,0.1,0.2,.,.,.,.
CC(OC(=O)CCNS(=O)(=O)c1cccs1)C(=O)Nc1ccc(S(N)(=O)=O)cc1 (centres undefined),-1.9,-2.1,-7.5,-4.5,-0.1,0.1,.,.,.,.
CCSc1cc(N2CCCC2)nc(-c2ccc(F)cc2)n1,-207.8,-0.2,-2.3,6.0,-0.7,-0.1,90.8,-0.2,86.9,-0.1
Cc1c(OC(C)C(=O)NCc2ccccn2)ccc2c3c(c(=O)oc12)CCCC3 (centres undefined),-3.1,0.4,-3.0,22.0,-0.2,1.8*,101.4,-0.1,79.0,0.0
CCOc1ccc(NC(=O)c2ccc3c(SCC(=O)O)c4c(nc3c2)CCCC4)cc1,6.3,-1.9,15.7,-2.7,-0.3,0.1,.,.,.,.
O=C(/C=C/c1ccc2c(c1)OCO2)NCCCN1CCOCC1,1.8,3.2,-1.5,-10.8,0.4,11.1*,98.2,0.0,99.7,-0.1
COc1cc(-c2noc(C)c2-c2ccc(N(C)C)nc2)cc(OC)c1OC,.,4.8,-14.5,-6.9,-0.4,.,.,.,.,.
Cc1ccc(S(=O)(=O)c2nc(Nc3ccccc3N3CCOCC3)sc2Cl)cc1,10.6,8.1,-10.3,23.9,1.1,7.5*,99.7,-0.1,98.7,0.1
CC(=O)Nc1ccc(C(=O)OCC(=O)NCc2ccccc2)cc1,-1.9,1.3,1.8,-2.8,-0.2,-0.1,.,.,.,.
COc1ccc(NC(=O)N2CCC(n3nnc4cc(C)ccc43)CC2)cc1,-7.0,-6.1,-13.8,1.9,-0.3,0.1,.,.,.,.
O=C(c1ccc2c(c1)OCO2)N1CCC2(CC1)Oc1ccc(F)cc1C(=O)C21CC(c2ccc(Cl)cc2)=NO1 (centres undefined),11.3,-0.1,3.7,-11.1,0.0,23.3*,106.7,26.1*,110.3,0.6
CC1CCN(C(=O)c2ccc(S(=O)(=O)Cc3ccccc3F)c([N+](=O)[O-])c2)CC1,-5.8,-0.7,9.5,32.3,-0.5,5.8*,111.2,-0.3,102.2,0.1
COc1ccc(CNC(=O)CCNS(=O)(=O)c2cc(Br)cnc2N)cc1,-9.3,2.2,-9.3,18.1,0.4,-0.1,.,.,.,.
CC(=O)Nc1ccc(C(=O)OCC(=O)c2ccc(F)cc2)cc1,8.4,-3.9,2.3,-3.6,-1.0,32.0*,97.0,-0.1,105.7,-0.1
O=C(c1ccc2c(c1)OCO2)N1CCC2(CC1)Oc1ccc(Cl)cc1C(=O)C21CC(c2ccccc2)=NO1 (centres undefined),-9.4,4.1,.,-23.9,0.1,0.0,93.7,-0.5,86.7,-0.5
O=C(c1cc(-c2ccccc2Cl)nc2ccc(Br)cc12)N1CCN(c2ccccn2)CC1,-3.1,29.9,.,233.8,-1.7,5.3*,91.0,-0.3,92.0,0.0
CCC(=O)N(C)CCc1cc2c(c(OC)c1/C=N/NC(=O)[C@H]1C[C@@H]1c1ccccc1)OCO2,-12.2,8.1,.,-5.3,-1.0,3.5*,86.5,0.1,101.7,-0.4
CNC(=S)Nc1ccc(C)cc1,-7.7,3.9,-0.3,-14.1,0.3,11.1*,99.8,-0.1,101.8,-0.1
Cc1ccc(O)c(C(=O)CC(=O)c2ccccc2Cl)c1,-12.0,6.1,44.8,96.1,-9.0,0.6*,88.5,-0.2,89.3,-0.1
O=c1[nH]c(C2CCN(S(=O)(=O)c3ccccc3C(F)(F)F)CC2)nc2c1nnn2Cc1ccccc1,19.2,2.6,0.3,-18.9,-0.7,3.1*,109.0,-0.2,103.8,-0.2
Cc1ccc(-c2nnc(Nc3ccc4c(c3)OCO4)c3ccccc23)cc1S(=O)(=O)NCCO,7.2,37.3,12.1,-12.6,-1.1,12.7*,105.8,-0.1,107.2,-0.1
CCCCC(=O)Nc1nc2c(OC)cc([N+](=O)[O-])cc2s1,5.4,9.8,6.6,46.8,-0.4,-0.2,.,.,.,.
COc1ccc(-c2cc(=O)oc3c(C)c(OC(C)C(C)=O)ccc23)cc1 (centres undefined),9.2,4.0,-7.3,-3.2,1.5,-0.1,.,.,.,.
SMILES,VLA-4 inh,AHR activator,ALR inh,Mot1-301 SUMO,Bfl-1 A1 inh,Efflux pump mplx,Cmpd fluor yeast,CaMdr1 efflux inh,Cdr2 pump inh,CaCdr1 efflux inh
COc1ccc(C)cc1NC(=O)C1CC(=O)OC12CCCCC2 (centres undefined),2.5,4.8,-7.4,-5.5,0.0,1.3*,100.3,-0.5,113.8,-0.1
COc1ccc(NC(=O)N(C)C[C@H]2Oc3c(NC(=O)Nc4ccccc4)cccc3C(=O)N([C@H](C)CO)C[C@@H]2C)cc1,-10.7,4.1,-4.0,0.0,-0.5,-0.4,.,.,.,.
Cc1ccc(SCC(=O)N(Cc2nc(-c3ccccc3)no2)C(C)C)cc1,12.2,4.0,-4.5,-9.6,-1.1,1.5*,98.9,0.2,106.3,0.0
COc1ccc(Cl)cc1C(=O)O/N=C(\N)c1ccc(Cl)cc1,-12.5,17.5,1.4,93.7,-0.2,6.5*,113.5,-0.3,110.3,-0.1
Cc1cc(C)c(S(=O)(=O)N2CCCOC2CNC(=O)C(=O)NCc2ccccn2)c(C)c1 (centres undefined),7.4,-2.4,0.0,53.7,0.5,0.0,.,.,.,.
COc1ccc(NC(=O)CSc2nnc(C)s2)cc1S(=O)(=O)N1CCOCC1,-13.5,-0.5,.,.,.,0.2,.,.,.,.
COc1ccc(CC(=O)Nc2ccc(NC(=O)c3ccc(Br)cc3)cc2)cc1OC,6.9,3.3,.,1.9,-0.8,0.8*,98.9,-0.3,98.1,0.1
